Source: PubChem (Broad Institute)
The list is a sample of the results.
aSyn 5UTR act: Activators via SNCA 5'UTR binding, MLPCN; alpha-synuclein 5'UTR reporter, activators screen; activity score, % (tested at 7.5 µM), hits read low; 300,000 tested, 7.1% active; in the data active = activity score below about -60%
Active calls of the source: *.

SMILES	aSyn 5UTR act
CC(C)c1ccc(CNc2c([N+](=O)[O-])c(=O)oc3ccccc23)cc1	-70.8*
CCn1ccc(C(=O)Nc2ccc(Cl)cn2)n1	-136.9*
CCOc1ccc(OCCOc2ncnc3ccccc23)cc1	-70.4*
COc1ccc(NC(=O)c2cc3ccccc3o/c2=N\NS(=O)(=O)c2ccc(C)cc2)cc1	-133.0*
Cc1ccc(Cl)cc1Nc1nc(-c2sc(NC(=O)c3cccc(Cl)c3)nc2C)cs1	-200.9*
N#C/C(=C\C1CC=CCC1)c1nc2ccccc2[nH]1 (stereo not given)	-65.6*
CCOC(=O)c1ccc(NC(=S)Nc2ccccn2)cc1	-136.8*
Cn1cc(-c2nnc(-c3ccccc3)o2)c2ccccc21	-64.2*
O=C(Nc1ccccc1)C1=C[C@@H](c2ccc(C(F)(F)F)cc2)C[C@@H](OCCCCO)O1	-95.1*
CCc1ccc(NC(=O)C(=O)c2cn(CC(=O)N3CCCCC3)c3ccccc23)cc1	-70.3*
O=C(Nc1ncc([N+](=O)[O-])s1)c1ccccc1Br	-126.3*
O=c1cc(CNc2cc(C(F)(F)F)cc(C(F)(F)F)c2)nc2sccn12	65.2
COc1ccc(-n2nc3cc(C)c(NC(=O)CC(C)C)cc3n2)cc1	-123.3*
CCOc1ccc(NC(=O)C(C)Oc2ccccc2C(=O)Nc2ccc(C)c(Cl)c2)cc1 (stereo not given)	-126.2*
O=C(CCc1ccncc1)NC1CCCc2c1cnn2-c1cc(F)cc(F)c1 (stereo not given)	78.7
CCc1ccc(NC(=O)Nc2cccs2)cc1	-169.4*
CN1CCN(CCCNC(=O)c2cc3c(=O)n(C)c4ccccc4c3s2)CC1	-73.8*
O=C(NC(=S)Nc1ccc2c(c1)OCO2)c1ccc(Cl)cc1	-143.2*
CCc1cc(C(=O)COc2ccc(F)cc2)c(O)cc1O	-104.4*
c1ccc2c(Nc3nc4c(s3)CCCC4)cccc2c1	-157.0*
COc1cccc2cc(-c3cn4ccc(C)cc4n3)c(=O)oc12	-87.8*
c1ccc(SCc2nc(-c3cccnc3)no2)cc1	-103.3*
O=C(CSCc1ccccc1)Nc1cccc(F)c1	-127.5*
N#CCc1nc(CSc2nc3ccccc3s2)cs1	-115.7*
CC(=O)N1CCn2c3ccc(C)cc3c3cccc1c32	-83.4*
SMILES	aSyn 5UTR act
OC1CCN(C(=S)Nc2ccc(Nc3ccccc3)cc2)CC1	-116.3*
COc1ccc(-c2cc(C(=O)N3CCN(c4ccccn4)CC3)c3ccccc3n2)cc1	-139.9*
CC(C)c1ccc(C2C3=C(COC3=O)Nc3cc4c(cc32)OCO4)cc1 (stereo not given)	122.9
CCOc1ccc(C2C=C(c3ccccc3)Nc3nnnn32)cc1 (stereo not given)	-151.6*
Cc1cccc(C)c1NC(=S)N=Nc1c(O)n(C)c2ccc(S(=O)(=O)N3CCOCC3)cc12	71.4
Cc1ccc(C2=NN3C(C2)c2ccccc2OC32C(=O)Nc3ccccc32)cc1 (stereo not given)	-147.6*
CCCCCN=C(C)c1c(O)c2ccccc2oc1=O	-211.5*
C(=N\Nc1nc2ccccc2[nH]1)/c1c[nH]c2ccccc12	-223.8*
Brc1ccc(-c2csc(/N=C/N3CCOCC3)n2)cc1	-90.0*
Cn1c(CNc2ccccc2O)nc2ccccc21	-153.9*
CC/C(=N\NC(=O)c1ccoc1C)c1ccc(C)o1	-155.0*
CCN1CCN(c2ccc(NC(=O)c3ccc(F)cc3)cc2Cl)CC1	-93.8*
CCc1ccc(Nc2ncc3c(n2)CC(C)(C)CC3=O)cc1	-141.4*
CCSc1ccc(/C(N)=N/OC(=O)c2cccs2)cn1	-120.4*
O=C(Nc1ccc(NC(=O)C2CC2)cc1)c1cccs1	-168.6*
CCOC(=O)NC1(Nc2ccc(C)cc2)Oc2ccccc2O1	-100.0*
CCOC(=O)c1sc(NC(=O)c2cncc(Br)c2)nc1C	-105.4*
CCCn1cccc(C(=O)Nc2ccc(OC)cc2)c1=O	-82.3*
COc1ccc(C(=O)Nc2cccc3cccnc23)cc1OC	-71.6*
O=C(N/N=C\c1cc(Br)cs1)C1COc2ccccc2O1 (stereo not given)	-126.5*
Cc1ccc(-c2nc(C#N)c(NCc3ccco3)o2)cc1	-145.1*
COc1ccc(OC)c2c1C(=O)C(Cl)=C(Cl)C2=O	-88.8*
CC(=O)c1ccc(NC(=O)CSc2nc(N)c3cc4c(nc3n2)CCCC4)cc1	-78.9*
O=C(c1ccc(OC(F)(F)F)cc1)c1ncc[nH]1	-83.3*
Cc1cc(C(=O)Nc2ccccc2)oc(=O)c1	-84.7*
SMILES	aSyn 5UTR act
CCN1CCN(Cc2ccc(NC(=O)c3ccc(C)c(/C=C/c4cnc(Nc5cc(N6CCNCC6)nc(C)n5)cn4)c3)cc2C(F)(F)F)CC1	110.2
Cc1c(O)ccc(/C(Cc2ccc3ccccc3n2)=N\O)c1O	-76.3*
Cc1cc(/C=C(\C#N)C(=O)NCc2ccco2)c(C)[nH]1	-64.2*
O=C(CSc1nc2cc(Cl)ccc2o1)Nc1ccc(N2CCOCC2)cc1	-132.9*
CCc1cc2c(=O)n(C(C)C(=O)OC3CCCCC3)cnc2s1 (stereo not given)	-137.0*
N#C/C(=C/Nc1ccccc1)c1ccsc1	-78.7*
COc1ccc(-c2nnc(-c3ccc(Br)o3)o2)cc1OC	-89.9*
C/C(=N/NC(=O)c1ccoc1C)c1cccc(NC(=O)C2CC2)c1	-114.8*
O=C(NC(=S)Nc1ccccc1)c1cccs1	-147.2*
O=C(Nc1ccccc1)Nc1csc2ccccc12	-164.9*
CCc1nc2oc3ccccc3c(=O)c2c(=O)n1-c1ccc(C)cc1	-138.5*
COCC(C)N=C1NN=C(c2c[nH]c3ccccc23)CS1 (stereo not given)	-66.2*
Fc1cccc2sc(N3CCCC3)nc12	-79.2*
Cc1csc(SCc2nnc(-c3ccccc3Br)o2)n1	-88.0*
NC(=O)c1oc2ccccc2c1NC(=O)C1COc2ccccc2O1 (stereo not given)	-85.7*
